# Compound activity: PubChem BioAssay, National Center for Advancing Translational Sciences (NCATS)
# D2 ag-1 = Beta-Arrestin HTS for Positive Allosteric Modulators of the Human D2 Dopamine Receptor: Agonists; D(2) dopamine receptor (Homo sapiens), P14416; DiscoveRx PathHunter D2 beta-arrestin, luminescence, 90 min; 100% = 57 uM dopamine signal; activation, % (no concentration beside the values); 360,000 tested, 0.084% active; AID 624465, 2012; in the data active means activation above about 40%; inconclusive means between about 15% and that limit
# Target sequence (P14416 whole entry, looked up): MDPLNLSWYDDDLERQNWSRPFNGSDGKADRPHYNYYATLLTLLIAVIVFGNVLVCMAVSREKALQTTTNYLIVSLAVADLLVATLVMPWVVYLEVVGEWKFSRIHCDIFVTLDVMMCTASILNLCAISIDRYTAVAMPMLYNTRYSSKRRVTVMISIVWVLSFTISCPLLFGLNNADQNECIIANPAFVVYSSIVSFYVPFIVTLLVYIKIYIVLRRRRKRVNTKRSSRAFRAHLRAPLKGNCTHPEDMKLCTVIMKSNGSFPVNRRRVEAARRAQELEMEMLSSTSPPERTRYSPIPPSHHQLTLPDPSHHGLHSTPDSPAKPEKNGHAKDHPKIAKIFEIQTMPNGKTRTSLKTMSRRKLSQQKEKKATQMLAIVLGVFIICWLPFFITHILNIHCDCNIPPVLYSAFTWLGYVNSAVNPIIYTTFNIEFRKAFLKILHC
#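 DiscoveRx PathHunter D2 beta-arrestin cells (2,100/well) attached overnight, then compound-stimulated 90 min at 37 C in HBSS/10 mM HEPES/0.1% Tween-20 buffer; beta-galactosidase complementation read by luminescence after 1 h at ambient temperature. Dopamine 57 uM final (EC100) as control.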
# D2 PAM-1 = Beta-Arrestin HTS for Positive Allosteric Modulators of the Human D2 Dopamine Receptor: Potentiators; D(2) dopamine receptor (Homo sapiens), P14416; AID 624464, 2012; DiscoveRx D2 beta-arrestin cells, luminescence, 90 min; 100% = 57 uM dopamine signal; potentiation, % (no concentration beside the values); 360,000 tested, 0.23% active; in the data active means potentiation above about 50%; inconclusive means mostly about 30% to 49%
#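 PathHunter D2 cells, attached overnight at 37 deg C, received compound in DMSO plus dopamine at EC20 (50 nM final) for 90 min at 37 deg C. Beta-arrestin recruitment was read as luminescence after 1 h with detection reagent at ambient temperature.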
# D2 ag-2 = HTS Assay for Allosteric Agonists of the Human D2 Dopamine Receptor: Primary Screen for Agonists; HEK293 T-REx D2 cells, calcium flux agonist mode; 340,000 tested, 0.53% active; activation, % at 2 µM; D(2) dopamine receptor (Homo sapiens), P14416; AID 485358, 2010;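 active means activation over 3 SD above normal in the single-dose calcium agonist read, cut at about 30% in these data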; further: 0% is about no effect
#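 Tetracycline-induced HEK293 T-REx cells with force-coupled D2 receptor, plated overnight at 30 C, loaded with no-wash calcium dye. After a 10 s baseline, compound was pin-added and calcium flux read kinetically for 180 s; calcium rises flagged agonists.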
# D2 PAM-2 = HTS Assay for Positive Allosteric Modulators of the Human D2 Dopamine Receptor: Primary Screen for Potentiators; D(2) dopamine receptor (Homo sapiens), P14416; HEK293 T-REx D2, calcium flux, EC20 dopamine potentiation; potentiation, % at 10 µM; 340,000 tested, 0.34% active;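 active means potentiation over 3 SD above the plate norm, cut at about 30% in these data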; further: 0% is about no effect
#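 Cells plated with tetracycline inducer and held overnight at 30 C; calcium dye loaded 30–90 min at room temperature; baseline taken, compound added and read 180 s; EC20 dopamine then added and read 180 s.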
# D2 antag = HTS Assay for Allosteric Antagonists of the Human D2 Dopamine Receptor: Primary Screen for Antagonists; D(2) dopamine receptor (Homo sapiens), P14416; HEK293 TREx D2 cells, calcium flux, dopamine EC80; inhibition, % at 10 µM; 340,000 tested, 2% active; AID 485344, 2010; in the data active means inhibition above about 30%; inactive means below that, where a call was filed; further: 0% is about no effect
#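 Tetracycline-induced HEK293 T-REx cells expressing D2 force-coupled to calcium signalling were dye-loaded, exposed to compound for 180 s, then challenged with an EC80 of dopamine; calcium flux was followed kinetically for a further 180 s.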
# * marks the source's active call; other numbers are inactive results; ? = inconclusive; / = not tested or not shown. Sampled rows, rich in hits. Any-hit rate of the full collection: about 2.4%.
SMILES,D2 ag-1,D2 PAM-1,D2 ag-2,D2 PAM-2,D2 antag
Cc1cc(C)cc(N2C(=O)C3C4C=CC(C4)C3C2=O)c1 (stereo unspecified),0,12,/,37*,/
O=C(CC1C(=O)NCCN1C(=O)Nc1ccccc1)Nc1ccc(F)cc1 (stereo unspecified),-4,-4,1,-2,-1
O=C1CC(C(=O)Nc2ccccc2)N=C(N2CCCCC2)N1 (stereo unspecified),-4,-16,-1,0,-29
S=C(NCCc1ccccc1)Nc1ccccc1N1CCOCC1,-5,-7,1,1,45*
CC1(C(=O)NS(=O)(=O)c2cccc(C#N)c2)CCN1C(=O)CCC1CCCC1 (stereo unspecified),-2,-3,/,/,/
O=C(NCc1ccccc1)c1ccc2nnsc2c1,-4,-3,0,0,34*
O=C1c2cccc3c(N4CCCCC4)ccc(c23)C(=O)N1CCO,1,-7,19,-1,6
Cn1cc(S(=O)(=O)N2CCOCC2)cc1C(=O)Nc1cccc(C#N)c1,/,/,0,5,/
Cc1ccc(OCC(=O)N2CCN(C(=O)c3ccco3)CC2)cc1,-2,-2,0,1,-4
CCOc1ccc(NC(=O)Cn2nnc(C(=O)NCCc3ccc(OC)c(OC)c3)c2N)cc1,-2,18,-1,6,5
COc1ccc(CNC(=O)c2cc(-c3ccco3)on2)cc1,-1,-6,0,-12,-2
Cc1cc2oc(C(=O)Nc3sc4c(c3C(=O)NCc3ccco3)CCC4)cc(=O)c2cc1C,/,/,0,17,/
O=C1CN(C(=O)COC(=O)c2ccc([N+](=O)[O-])s2)c2ccccc2N1,?,69*,/,/,/
CCCCN1C(=O)C(=O)c2cc(Cl)ccc21,-18,-38,/,/,/
Cc1ccc(S(=O)(=O)NC(=O)C2(C)CCN2C(=O)CC2CCCC2)cc1 (stereo unspecified),-6,-6,/,/,/
CCOc1ccc(NC(=O)Cn2c(C)cc3ccccc3c2=O)cc1,/,/,0,3,/
CCOc1c(Cl)cc(C(=O)NCCN2CCCCC2)cc1Cl,1,-17,0,-9,34*
COc1ccc(CCNC(=S)NC2CCN(Cc3ccccc3)CC2)cc1OC,-1,-13,0,-37,32*
Cc1cc(C(C)(C)C)ccc1OC(=O)C1=CC=CN2CCS(=O)(=O)N=C12,-5,1,1,7,40*
C=CCN1C(=O)C(CC(=O)O)SC1=Nc1ccc(N=Nc2ccccc2)cc1 (stereo unspecified),-3,-12,0,39*,-8
CCCn1cc(S(=O)(=O)c2ccccc2)c(=O)c2cc(OC)c(OC)cc21,-3,-7,0,39*,1
COc1cccc2cc(C(=O)NCc3ccccc3)c(=N)oc12,-6,0,-1,-3,5
O=C(Nc1nnc(SCC(=O)N2CCCCC2)s1)c1ccc(F)cc1F,3,1,0,-3,55*
O=C(C[C@@H]1C/C=C/CC[C@@H](Cc2ccc(F)cc2)C(=O)O[C@@H](c2ccccc2)CNC1=O)NCCO,8,15,/,/,/
N/C(Cc1ccc(Cl)cc1Cl)=N\OC(=O)Cc1cccs1,-1,-1,0,7,3
SMILES,D2 ag-1,D2 PAM-1,D2 ag-2,D2 PAM-2,D2 antag
C=CCNCCOc1ccccc1-c1ccccc1,-1,-39,8,-28,87*
Cc1nc2ccc(Cl)cc2nc(C)/c1=N\O,13,83*,1,8,-11
Cc1cccc(CN2CCc3c([nH]c4ccccc34)C2)c1,-6,-11,1,-23,56*
CC(C)n1cnc2c(Nc3ccc(C(=O)O)cc3)nc(Cl)nc21,-2,1,0,10,-16
CC1CCCN(CC(O)COC(c2ccccc2)c2ccccc2)C1 (stereo unspecified),-1,-10,1,-10,50*
Cn1cc(-c2cc3n(n2)CCC(=O)N3CCCC(=O)NCc2ccccc2)c2ccccc21,/,/,1,-5,/
CCc1ccc2c(CN3CCc4cc(OC)c(OC)cc4C3)cc(=O)oc2c1,0,-18,26,-26,32*
Cc1cc(C)cc(CSc2ccc(S(=O)(=O)N3CCCC3)cn2)c1,0,0,1,-13,0
CCOc1ccc(NC(=O)c2ccc(F)c(S(=O)(=O)NCc3ccc4c(c3)OCO4)c2)cc1,/,/,0,-1,/
Cc1c(C)c2cc(Cl)c(O)c(CN(C)C)c2oc1=O,-1,-2,0,7,35*
Cc1c(C(=O)N/N=C/c2ccoc2)cccc1[N+](=O)[O-],2,-9,-1,12,67*
Cn1cc(CC(=O)NCc2ccc(F)cc2)c2ccccc21,-1,-6,0,9,-29
CC(C)C1C(=O)N(Cc2cn(CCC3OCCO3)nn2)CCS(=O)(=O)N1Cc1ccc(-c2ccccc2Cl)cc1 (stereo unspecified),8,0,/,/,/
CCOC(=O)C(=NCCCN(C)C)NNc1cc(C(F)(F)F)ccc1Cl,0,-6,-1,-14,35*
COc1ccc(C2N(C(=O)N(C)C)CCN2S(=O)(=O)c2ccc(OC)cc2)cc1 (stereo unspecified),-2,-5,0,22,37*
COc1ccc(C)c(NC(=O)NCCc2cnc[nH]2)c1,0,-27,0,-10,38*
COc1ccc(N2C(=O)CSC2c2cccc(OC)c2OC)cc1 (stereo unspecified),-3,-8,0,0,51*
COc1ccc(-c2nnc(SCC(=O)Nc3cc(C)on3)o2)cc1,-6,-2,2,15,36*
C=CCNCCCOc1ccc(C(C)(C)c2ccccc2)cc1,-5,-33,0,8,-6
CCN1CCN(S(=O)(=O)c2ccc(Cl)c(C(=O)NC3CCCC3)c2)CC1,3,-6,0,-7,47*
COCCSc1ccccc1C(=O)Nc1ccc(Cl)cc1,1,-17,0,-6,58*
Cc1cccc(NC(=O)CN(C)CC(=O)NC(c2ccccc2)c2ccccc2)c1C,0,-16,-1,-5,33*
O=C(CCN=C1NS(=O)(=O)c2ccccc21)Nc1ccc(Cl)cc1F,4,-3,-1,-14,40*
CN1CCN(c2ccccc2NC(=O)COc2ccc(Cl)cc2)CC1,-1,-31,0,-6,30*
CC1CCCCN1C(=O)NC12CC3CC(CC(C3)C1)C2 (stereo unspecified),3,2,0,-1,34*
Cc1ccc(OCCCNCCO)c(Br)c1,0,-29,1,-14,39*
COc1cc2ccnc(C=NO)c2cc1OC,-3,-8,/,/,/
Cc1nn(-c2ccccc2)c(C)c1C(=O)NCc1cccs1,-2,3,0,-3,-3
